The panel holds about 79,000 compounds, 15% with a hit somewhere; the sample as a whole holds those more often. Unmarked numbers belong to inactive results. Active and inactive are the calls of the source. No stated cut-off is given here; in the data, active means growth inhibition above about 70%; inactive means the rest.
How the values were obtained:
[1] = NCI Yeast Anticancer Drug Screen. Data for the rad50 strain (AID 155);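 further: 0% = growth of vehicle-only cultures of the same strain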; conditions: S. cerevisiae rad50 strain growth inhibition, stronger effect = higher value
Method in brief: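 Vehicle-treated cultures provide the reference for the growth inhibition reported for compound-exposed, repair-deficient yeast.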

[2] = NCI Yeast Anticancer Drug Screen. Data for the mec2-1 strain (AID 157); conditions: S. cerevisiae mec2-1 strain, stronger effect = higher value
Method in brief: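 Cells of the genetically defined mec2-1 yeast strain are incubated with test compound. Inhibition of growth is calculated against vehicle-treated controls.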

[3] = NCI Yeast Anticancer Drug Screen. Data for the sgs1 mgt1 strain (AID 161);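 further: 0% = growth of cultures given vehicle only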; conditions: S. cerevisiae sgs1 mgt1 strain, stronger effect = higher value
Method in brief: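 Read-out: growth inhibition vs vehicle controls. Cells: mutant yeast strain deficient in DNA damage repair.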

[4] = NCI Yeast Anticancer Drug Screen. Data for the cln2 rad14 strain (AID 165);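 further: 0% = growth equal to vehicle treated cultures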; conditions: S. cerevisiae cln2 rad14 strain, stronger effect = higher value
Method in brief: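 The screen exposed genetically defined yeast (cln2 rad14) to test compounds and scored growth inhibition relative to vehicle-treated controls.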

[5] = NCI Yeast Anticancer Drug Screen. Data for the bub3 strain (AID 167); conditions: S. cerevisiae bub3 mutant strain, stronger effect = higher value
Method in brief: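 Mutant yeast screening strain plus compound; vehicle-treated cultures serve as the 0% inhibition reference.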

[6] = NCI Yeast Anticancer Drug Screen. Data for the mlh1 rad18 strain (AID 175); conditions: S. cerevisiae mlh1 rad18 strain growth inhibition, stronger effect = higher value
Method in brief: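 Compound-treated yeast growth, normalised to vehicle controls. Strain bears defined DNA repair mutations.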

[7] = at 5.0 µM (retest, dose inferred, filed as 0.5)
[8] = at 50.0 µM (retest, dose inferred, filed as 5.0)

Row | Compound | growth inhibition [1, 7] | growth inhibition [1, 8] | growth inhibition ([1]; at 50.0 µM) | growth inhibition [2, 7] | growth inhibition [2, 8] | growth inhibition ([2]; at 50.0 µM) | growth inhibition [3, 7] | growth inhibition [3, 8] | growth inhibition ([3]; at 50.0 µM) | growth inhibition [4, 7] | growth inhibition [4, 8] | growth inhibition ([4]; at 50.0 µM) | growth inhibition [5, 7] | growth inhibition [5, 8] | growth inhibition ([5]; at 50.0 µM) | growth inhibition [6, 7] | growth inhibition [6, 8] | growth inhibition ([6]; at 50.0 µM)
1 | CCC#CC(O)(C(=O)OCC)C1CCCC1 (stereo not given) | -148% | -161% | -1.05% | -50% | -51% | 13.5% | -59% | -64% | -0.35% | -57% | -59% | 33.5% | -67% | -85% | 18.4% | -115% | -115% | 7.9%
2 | c1ccc(CN2CCC3(CC2)SSC2(CCN(Cc4ccccc4)CC2)S3)cc1 | 3% | 16% | 53.7% | 2% | 23% | 23.4% | 22% | 67% | 61.2% | 4% | 8% | 68.3% | 5% | 43% | 27.1% | 6% | 32% | 52%
3 | CC(C)SC(=S)Nc1ccc(Cl)cc1 | -5% | 92% (active) | 97.8% (active) | -1% | 98% (active) | 99% (active) | 8% | 88% (active) | 97% (active) | -18% | 64% | 96.8% (active) | 0% | 91% (active) | 99% (active) | 5% | 96% (active) | 98.9% (active)
4 | O=C(CCCl)Nc1ccc(CCC(=O)c2ccccc2NC(=O)CCCl)cc1 | -10% | 23% | 69.2% | -9% | -4% | 64.4% | -7% | 59% | 81.8% (active) | -24% | -22% | 27.9% | -8% | 19% | 10.8% | -11% | -6% | 54.3%
5 | CC1=C[P+](c2ccccc2)(c2ccccc2)C=C(c2ccccc2)O1 | 51% | 94% (active) | 84.5% (active) | 24% | 98% (active) | 88.1% (active) | 25% | 94% (active) | 87.4% (active) | 42% | 89% (active) | 84.8% (active) | 64% | 97% (active) | 90.4% (active) | 34% | 93% (active) | 89% (active)
6 | CCCCCCCCCCCCO | 10% | 23% | 64.4% | 9% | 24% | 42% | -4% | 28% | 60.8% | 0% | 12% | -4.65% | -6% | 51% | 2.85% | 12% | 55% | 76.4% (active)
7 | O=C(Nc1ccccc1)c1ccccc1O | 2% | 93% (active) | 86.2% (active) | -2% | 91% (active) | 79.5% (active) | 2% | 87% (active) | 92.6% (active) | -3% | 84% (active) | 73.8% (active) | -2% | 92% (active) | 86% (active) | -4% | 98% (active) | 97.2% (active)
8 | O=c1[nH]cnc2c1ncn2CCc1ccccc1 | 0% | -6% | -11.6% | -6% | -2% | -1.55% | -3% | -5% | -4.45% | -4% | 3% | 49.1% | 0% | 4% | 4.85% | 4% | -10% | -19.8%
9 | CCCCCCCCCCCOc1cccc(N2C(N)=NC(N)=NC2(C)C)c1 | 99% (active) | 91% (active) | 98.8% (active) | 99% (active) | 96% (active) | 99.5% (active) | 99% (active) | 96% (active) | 98.6% (active) | 98% (active) | 90% (active) | 58.5% | 98% (active) | 96% (active) | 99.1% (active) | 99% (active) | 95% (active) | 98.7% (active)
10 | O=[N+]([O-])/C(C(Cl)=C(Cl)Cl)=C(/Cl)SCc1ccccc1 | 100% (active) | 99% (active) | 89.8% (active) | 100% (active) | 99% (active) | 93.4% (active) | 99% (active) | 99% (active) | 90.1% (active) | 99% (active) | 99% (active) | 91.5% (active) | 99% (active) | 99% (active) | 91.5% (active) | 99% (active) | 99% (active) | 86.2% (active)

Reference: PubChem BioAssay (NCI)
